# Measurements reported in ChEMBL document CHEMBL3988442, “University of Dundee, Small-Polar-MMV Screening Library” (2021).
# The campaign covered roughly 48,000 compounds. About 13,000 (27%) showed an effect of 50% or more. The list shows a part of the results.
# System: Wolbachia pipientis
# Test: Anti-Wolbachia Cell-Based Screen
# Format: functional
# Parameters: scale not given: in the data most compounds retested in dose-response had high values
# Details: 5 µM
row,Compound,Percent Effect [%]
1,COCCN1C[C@@H]2CN(Cc3ccc(C)s3)CCC[C@]2(C(=O)O)C1.O=C(O)C(F)(F)F.O=C(O)C(F)(F)F,111.2
2,CN1CC[C@]2(CN(Cc3cccs3)C[C@H]2c2ccccc2)C1=O,-2.755
3,COCCCN(C)C(=O)c1cccc(Nc2cnccn2)c1,100
4,Cc1cccc(OCc2nnc(SCC3CCCN(C)C3)o2)c1 (centres undefined),17.13
5,CCc1nc2n(n1)CCCC2Nc1nc(C(C)C)ns1 (centres undefined),-21.17
6,COCc1cnc2n1CCN(C(=O)c1cnc3ccccc3c1)C2C (centres undefined),-17.18
7,Cc1cnc(CN(C)C2CCN(CCc3cnn(C)c3)C2)o1 (centres undefined),-1.466
8,CC(CCc1ccc(O)cc1)NC1CCN(C(=O)C(C)C)CC1 (centres undefined),2.314
9,Cc1nc(C)n(CC2CCCCN2c2ccnc(-c3ccccc3)n2)n1 (centres undefined),-2.922
10,CCCn1cc(-c2cc(C(=O)N(C)C)c3ccc(OC)cc3n2)cn1,91.31
11,Cc1ccc(S(=O)(=O)NC(=O)CCOCC(C)C)s1,14.43
12,CCC(O)CNC(=O)C1(N(C)Cc2ccccc2)Cc2ccccc2C1 (centres undefined),-9.431
13,O=C(O)C(F)(F)F.O=C(c1ccc(F)cc1)N1CCC2(CCN(Cc3ccccn3)C2=O)C1 (centres undefined),89.07
14,O=C(CCc1nnc2ccccn2c1=O)NCc1ccco1,105.9
15,CCSc1ccc(NC(=O)NC2CCc3[nH]ncc3C2)cn1 (centres undefined),-2.569
16,CC1CN(Cc2nccn2C)CCN1c1ccc2nncn2n1 (centres undefined),2.712
17,Cc1noc(CCCNC(=O)C2CSCN2C(=O)C(C)(C)C)n1 (centres undefined),-2.864
18,CCNC(=O)CN(CC)Cc1nc2c(F)cccc2n1CC,-0.387
19,CC(Cn1ccnc1)NC(=O)C1(c2ccc(F)cc2)CC1 (centres undefined),6.075
20,Cc1cccc(CN2CCOC3(COCCN(CCN(C)C)C3)C2)n1.O=C(O)C(F)(F)F.O=C(O)C(F)(F)F.O=C(O)C(F)(F)F (centres undefined),-6.557
21,O=C(O)C(F)(F)F.O=C1CC[C@]2(CC[C@@H](NCc3ccoc3)CC2)N1,-19.54
22,Cc1nc(CN(C)S(=O)(=O)c2ccc(F)cc2Br)no1,-1.638
23,Cn1ccc(CN2CCC(OCCc3ccccc3)CC2)cc1=O,4.919
24,O=C(CSc1ccc2c(c1)OCCO2)NS(=O)(=O)c1cccs1,5.144
25,CC(C)CC(NCc1cscn1)c1ccccn1 (centres undefined),95.9
26,CC(C)CCC(=O)NCCc1ccn(-c2ccccc2)n1,127.8
27,CN(Cc1ccc(-n2cccn2)cc1)c1nc(N)nc2c1CCNCC2,3.985
28,C=C(C)COc1ccccc1C(=O)NCCc1nncn1C,-0.8083
29,CC(=O)N1CCN(Cc2c(C)sc3ccccc23)CC(O)C1 (centres undefined),-5.1
